Bioassay records from PubChem.
Rows were chosen to be rich in hits. Some 0.95% of all compounds tested hit in one or more screens of this group.
Resorufin autofl: qHTS Assay for Spectroscopic Profiling in Resorufin Spectral Region; max dye-equivalent concentration, M; Compound fluorescence, resorufin region 547/598 nm, buffer; active compounds read high; 59,000 tested, 0.04% active; AID 588, 2007
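Read-out: intrinsic compound fluorescence at ex 547/em 598 nm after 15 min at RT in pH 8.0 Tris (100 mM). Values expressed as resorufin-equivalent concentration from per-plate standard series.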
Rhodamine fluor: qHTS Assay for Spectroscopic Profiling in Rhodamine Spectral Region; Rhodamine-region fluorescence, 547/598 nm, Tris buffer; active compounds read high; max dye-equivalent concentration, M; 59,000 tested, 0.05% active; AID 594, 2007; in the data active means max dye-equivalent concentration above about 11 nM; inconclusive means between about 1.1 nM and that limit
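A six-point rhodamine series on each plate calibrates the signal. Compounds sit in 100 mM Tris (pH 8.0) for 15 min at ambient temperature before imaging through 547 nm/598 nm filters.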
TexasRed autofl: qHTS Assay for Spectroscopic Profiling in Texas Red Spectral Region; Compound fluorescence, Texas Red channel, 547/618 nm; active compounds read high; max dye-equivalent concentration, M; 59,000 tested, 0.06% active; AID 587, 2007; in the data active means max dye-equivalent concentration above about 10 nM; inconclusive means between about 1.1 nM and that limit
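Spectral interference profiling: each compound concentration's relative fluorescence, read with a 547 nm excitation and 618 nm emission filter pair, was normalized to a per-plate Texas Red standard curve.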
Fluorescein autfl: qHTS Assay for Spectroscopic Profiling in Fluorescein Spectral Region. Compound autofluorescence, 480/540 nm, fluorescein-equivalent; active compounds read high. max fluorescein-equivalent concentration, M. 59,000 tested, 0.91% active. AID 593, 2007; in the data active means max fluorescein-equivalent concentration above about 10 nM; inconclusive means between about 1.1 nM and that limit
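Each compound is tested across a concentration series in 100 mM Tris buffer at pH 8.0. After 15 min at room temperature, plates are imaged with 480 nm excitation and 540 nm emission filters, and intensities are converted to fluorescein-equivalent values.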
A488 autofl: qHTS Assay for Spectroscopic Profiling in A488 Spectral Region; compound autofluorescence, A488 spectral region, dye equivalency; Compound Type: qHTS ECL - MLSMR; max dye equivalency, M; 59,000 tested, 0.1% active
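Autofluorescence read at ex 480/em 540 nm after 15 min RT in 100 mM Tris pH 8.0; compound signal normalized to A488 standard series on each plate, reported as dye-equivalent concentration at each test concentration.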
A647 autofl: qHTS Assay for Spectroscopic Profiling in A647 Spectral Region; Compound fluorescence, A647 channel (570/671 nm), Tris buffer; max dye-equivalent concentration, M; 59,000 tested, under 10 active
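Buffer was dispensed, compounds and Alexa 647 standards were pin-transferred, and plates sat 15 min at room temperature. Intensity at 570/671 nm was then converted to dye-equivalent concentration using the plate's A647 standard curve.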
Of the large screens only hits and unclear results are named; the others gave an inactive call; ! = not confirmed by another sample. Unless noted, how the calls were made is not given here.

CN=Cc1sc2ccccc2c1O	none
COc1ccc(C2C=C(c3ccc(Cl)cc3)Nc3nc(NC(C)=O)nn32)cc1 (configuration not stated)	Fluorescein autfl 2.78e-08M
CN[C@]1(C)[C@@H]2CC[C@@H](C2)C1(C)C	none
Cn1ccnc1SCC(=O)c1cc2ccccc2o1	none
COc1ccc(CSc2nnc(C)n2N)cc1	Fluorescein autfl 2.3e-08M
O=c1c(-c2ccc(Cl)cc2)[n+]([O-])c2ccccc2n1O	Fluorescein autfl 1.6e-08M
C=C[C@H]1CN2CC[C@@H]1C[C@H]2[C@@H](O)c1ccnc2ccc(OC)cc12	Fluorescein autfl inconclusive
COC(=O)c1c(=O)n(O)c2ccc(OC)cc2[n+]1[O-]	Fluorescein autfl 3.56e-08M, A488 autofl inconclusive
CC(=Nc1cccc(O)c1)c1sc2ccccc2c1O	Fluorescein autfl 1.91e-08M
O=C1C2CC=C(Cl)CC2C(=O)N1CNc1ccccn1 (configuration not stated)	none
CC1=CC(C#N)(C#N)C(C#N)(C#N)C(c2ccccc2)N1 (configuration not stated)	Resorufin autofl 2.03e-08M, Rhodamine fluor 2.76e-08M, TexasRed autofl 3.35e-08M, Fluorescein autfl 9.24e-08M, A488 autofl inconclusive
[N-]=[N+]=Nc1ccc(C(=O)CSC[C@@H](NC(=O)CC[C@@H](N)C(=O)O)C(=O)NCC(=O)O)cc1	TexasRed autofl inconclusive, Fluorescein autfl inconclusive
COc1cc(Cn2c(N)c(C#N)c3nc4ccccc4nc32)cc(OC)c1	Fluorescein autfl inconclusive
Cc1ccc(C2NC(=O)c3c(sc4c3CCN(C)C4)N2)s1 (configuration not stated)	Fluorescein autfl 1.64e-08M
CN(C)c1ccc(N/C=C/C(=O)c2ccccc2)cc1	Fluorescein autfl 1.35e-08M
CCN1CC2=C(OC(N)=C(C#N)C2c2ccccc2)/C(=C\c2ccccc2)C1 (configuration not stated)	none
COc1ccc(O)c(C(=O)c2cc(C#N)c(=O)n(CCN3CCOCC3)c2)c1	none
Cc1ccc(/C=c2\sc3nc(-c4cccs4)nn3c2=O)o1	TexasRed autofl inconclusive, Fluorescein autfl 1.3e-08M
C=CCNc1nc(N)c(C(=O)Nc2cc(C)on2)s1	none
O=C1[C@@H]2C=CC=CC2=NC(=S)N1CCN1CCC(=C(c2ccc(F)cc2)c2ccc(F)cc2)CC1	Fluorescein autfl inconclusive
O=C1NC(c2ccccn2)Nc2sc3c(c21)CCC3 (configuration not stated)	TexasRed autofl inconclusive
Cc1ccc(C2NC(=O)c3ccccc3N2)s1 (configuration not stated)	TexasRed autofl inconclusive
O=C(CCC1COc2ccccc2O1)Nc1cccnc1 (configuration not stated)	Fluorescein autfl 1.73e-08M
COc1cccc(Nc2ncc3nc(-c4cccs4)c(=O)n(C[C@H]4CCCO4)c3n2)c1	Fluorescein autfl 4.2e-08M, A488 autofl inconclusive
CCN1CC=C2C(C1)C(c1ccc(Cl)s1)C(C#N)=C(N)C2(C#N)C#N (configuration not stated)	Fluorescein autfl 8.6e-08M, A488 autofl inconclusive
CCCCC/C=C\C[C@H](O)/C=C\c1cccc(C[C@H](O)CCCCO)n1	Fluorescein autfl inconclusive
O=C1OCCN1/N=C\c1ccc([N+](=O)[O-])o1	TexasRed autofl inconclusive, Fluorescein autfl 3.11e-08M
Cc1ccc(-c2c3c(=O)n(C)c(=O)n(C)c3c3c(C)cc(C)nn23)cc1	TexasRed autofl inconclusive, Fluorescein autfl 1.3e-08M
CCc1c(C)c(C#N)c2nc3ccccc3n2c1-n1nc(C)cc1C	Fluorescein autfl inconclusive
COc1ccc2c(c1)[n+]([O-])c(/C(C)=N/NC(N)=S)c(C)[n+]2[O-]	TexasRed autofl inconclusive, Fluorescein autfl inconclusive
CCC[C@@H]1O[C@@H]2C[C@@H]3[C@@H]4CCC5=CC(=O)C=C[C@@]5(C)[C@H]4[C@H](O)C[C@@]3(C)[C@@]2(C(=O)CO)O1	TexasRed autofl inconclusive
CNC(=O)c1cc2ccc(OC)cc2oc1=O	Fluorescein autfl 1.66e-08M
CN1CCc2c(sc3c2C(=O)NC(c2ccccn2)N3)C1 (configuration not stated)	Resorufin autofl inconclusive, Rhodamine fluor inconclusive, TexasRed autofl 1.25e-08M, Fluorescein autfl 5.58e-08M, A488 autofl inconclusive
CC(=O)Nc1c2c3c(cccc3n(C)c1=O)C(=O)c1ccccc1-2	Fluorescein autfl 1.7e-08M, A488 autofl inconclusive
COc1cc(/C=c2\s/c(=C(/C#N)C(=O)N3CCCC3)n(-c3ccccc3)c2=O)ccc1O	Fluorescein autfl inconclusive
CCOC(=O)c1sc(N)c(C#N)c1COC(=O)CNC(=O)c1ccccc1	Fluorescein autfl 3e-08M
N[C@@H]1[C@@H]2[C@@H]3C[C@H]4N(CC[C@@]14C(=O)C(=O)O)CC3=CCO[C@@H]2CC(=O)O	Fluorescein autfl 1.03e-08M
O=C(c1ccc(Cl)cc1)C1C2C(=O)N(c3ccccc3)C(=O)C2C2CCCN21 (configuration not stated)	Fluorescein autfl 5.18e-08M, A488 autofl inconclusive
O=C(O)c1ccccc1C1=Nc2ccc(O)cc2Oc2cc(O)ccc21	Resorufin autofl inconclusive, Rhodamine fluor inconclusive, TexasRed autofl 1.27e-08M, Fluorescein autfl 1.67e-07M, A488 autofl inconclusive
CN(C)c1ccc(NC(=O)CCCc2ccccc2)cc1	TexasRed autofl inconclusive, Fluorescein autfl inconclusive
N#CC1=C(N)N2C(=C(C#N)C1c1ccccc1)Sc1ccccc12 (configuration not stated)	Fluorescein autfl 4.2e-08M, A488 autofl inconclusive
N#CC1=C(N)Oc2n[nH]c(-c3cccs3)c2C1c1ccco1 (configuration not stated)	Resorufin autofl inconclusive, Rhodamine fluor inconclusive, TexasRed autofl inconclusive, Fluorescein autfl 1.01e-07M, A488 autofl inconclusive
CCNc1c2c3c(cccc3n(C)c1=O)C(=O)c1ccccc1-2	Resorufin autofl inconclusive, Rhodamine fluor 1.2e-08M, TexasRed autofl inconclusive, Fluorescein autfl 2.5e-06M, A488 autofl 1.4e-07M
Cc1cc2c(c(=O)o1)C1(C(=O)N(CC(=O)O)c3ccccc31)C(C#N)=C(N)O2 (configuration not stated)	Fluorescein autfl 1.3e-08M
CC(=O)OCC(=O)NCc1ccc2c(c1)OCO2	Fluorescein autfl inconclusive
C/C(=N\NC(=O)c1ccncc1)c1ccc2ccccc2c1O	Fluorescein autfl 3.52e-08M, A488 autofl inconclusive
CC(=O)O[C@@H]1CC[C@]2(C)[C@H]3CC[C@]4(C)[C@H](C[C@H]5CCCC[C@@]54C(C)=O)[C@@H]3CC(=O)[C@@]2(O)C1	TexasRed autofl inconclusive
COc1cccc(NS(=O)(=O)c2ccc3c(c2)n(C)c(=O)c(=O)n3C)c1	none
CCn1c(CSc2nnc(-c3cccnc3)n2-c2ccccc2C)nc2cc(C(=O)O)ccc21	Resorufin autofl 2.2e-07M, Rhodamine fluor 2.6e-07M, TexasRed autofl 4.2e-07M, Fluorescein autfl inconclusive, A647 autofl inconclusive
